Measured values as given in the supplement of paper PMC10849652.
Of roughly 7,900 targets only a part is listed; those with a hit were picked by preference. About 0.6% of all pairs of compound and target were hits.

compound: CC[C@H](C)N1C=C(C2=C(C=C(C=C21)C3=CN=C(C=C3)N4CCNCC4)C(=O)NCC5=C(C=C(NC5=O)C)C)C; assay: log2 fold change, soluble protein after heating vs DMSO (PISA); higher = thermal stabilisation; K562 cells, 10 uM, 30 min; active = over 0.2 and 3.5 SD of the protein, either way, in both replicates (recomputed)
How it was run: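 Soluble protein was defined as the supernatant after 21,000xg for 90 min. It came from K562 cells at 2×10^6 cells/mL given 10 μM compound for 30 min, heated in aliquots for 3 min across 48°C-58°C, pooled, and extracted in PBS with 0.5% NP-40 at 4°C, and was quantified by TMTpro 16plex LC-MS/MS with equalised channel sums. Thermal stability against control samples, from duplicates, is reported as log2 fold change.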

Chain of UniProt Q8N1S5 (Q8N1S5 whole entry, looked up): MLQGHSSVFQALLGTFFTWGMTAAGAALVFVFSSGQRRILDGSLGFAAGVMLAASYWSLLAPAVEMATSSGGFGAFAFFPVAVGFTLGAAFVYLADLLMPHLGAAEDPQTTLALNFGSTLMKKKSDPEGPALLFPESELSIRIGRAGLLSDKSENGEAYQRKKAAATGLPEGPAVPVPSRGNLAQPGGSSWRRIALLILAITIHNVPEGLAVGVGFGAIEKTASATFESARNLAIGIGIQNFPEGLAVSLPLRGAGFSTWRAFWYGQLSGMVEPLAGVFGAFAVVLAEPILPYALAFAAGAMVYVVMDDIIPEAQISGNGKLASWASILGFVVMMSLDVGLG
Chain of UniProt Q8TCT7 (Q8TCT7 whole entry, looked up): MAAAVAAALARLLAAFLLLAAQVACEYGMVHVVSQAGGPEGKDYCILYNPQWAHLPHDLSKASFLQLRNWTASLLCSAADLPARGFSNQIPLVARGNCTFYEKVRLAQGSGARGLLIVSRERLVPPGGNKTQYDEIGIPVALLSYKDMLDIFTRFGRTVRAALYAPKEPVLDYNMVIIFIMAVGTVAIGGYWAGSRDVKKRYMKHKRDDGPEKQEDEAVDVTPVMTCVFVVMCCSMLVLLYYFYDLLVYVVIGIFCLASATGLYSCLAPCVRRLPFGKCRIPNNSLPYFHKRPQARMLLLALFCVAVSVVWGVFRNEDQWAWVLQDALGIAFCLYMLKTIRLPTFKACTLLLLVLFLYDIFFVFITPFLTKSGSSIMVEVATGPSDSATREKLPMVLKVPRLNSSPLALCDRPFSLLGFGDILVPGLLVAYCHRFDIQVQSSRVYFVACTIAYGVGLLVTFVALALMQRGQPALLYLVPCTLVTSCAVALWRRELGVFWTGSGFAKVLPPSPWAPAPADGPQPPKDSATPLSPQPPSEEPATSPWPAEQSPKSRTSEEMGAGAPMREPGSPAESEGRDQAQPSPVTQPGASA
Chain of UniProt Q9BWG4 (Q9BWG4 whole entry, looked up): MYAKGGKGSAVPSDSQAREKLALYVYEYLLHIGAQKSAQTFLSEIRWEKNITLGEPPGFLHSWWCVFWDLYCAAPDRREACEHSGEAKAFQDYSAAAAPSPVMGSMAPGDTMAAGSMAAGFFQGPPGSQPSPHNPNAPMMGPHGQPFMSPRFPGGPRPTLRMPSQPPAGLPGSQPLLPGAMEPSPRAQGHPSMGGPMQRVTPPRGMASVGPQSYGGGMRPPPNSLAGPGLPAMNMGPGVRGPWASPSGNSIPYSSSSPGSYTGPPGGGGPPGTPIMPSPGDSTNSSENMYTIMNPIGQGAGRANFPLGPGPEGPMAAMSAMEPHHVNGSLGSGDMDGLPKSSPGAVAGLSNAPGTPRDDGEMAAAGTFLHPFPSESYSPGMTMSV
Chain of UniProt Q9P289 (Q9P289 whole entry, looked up): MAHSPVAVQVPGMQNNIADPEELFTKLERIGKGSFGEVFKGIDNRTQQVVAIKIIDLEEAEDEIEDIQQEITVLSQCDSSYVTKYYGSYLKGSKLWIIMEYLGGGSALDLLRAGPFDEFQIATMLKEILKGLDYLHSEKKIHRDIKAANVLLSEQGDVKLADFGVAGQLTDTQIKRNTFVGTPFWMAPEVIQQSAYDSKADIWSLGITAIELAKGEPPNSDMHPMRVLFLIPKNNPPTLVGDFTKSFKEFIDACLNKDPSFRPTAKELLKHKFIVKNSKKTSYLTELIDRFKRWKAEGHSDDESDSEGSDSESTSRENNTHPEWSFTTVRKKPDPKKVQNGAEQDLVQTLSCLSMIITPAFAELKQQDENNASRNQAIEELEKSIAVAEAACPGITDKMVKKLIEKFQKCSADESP
Chain of UniProt Q9BW92 (Q9BW92 whole entry, looked up): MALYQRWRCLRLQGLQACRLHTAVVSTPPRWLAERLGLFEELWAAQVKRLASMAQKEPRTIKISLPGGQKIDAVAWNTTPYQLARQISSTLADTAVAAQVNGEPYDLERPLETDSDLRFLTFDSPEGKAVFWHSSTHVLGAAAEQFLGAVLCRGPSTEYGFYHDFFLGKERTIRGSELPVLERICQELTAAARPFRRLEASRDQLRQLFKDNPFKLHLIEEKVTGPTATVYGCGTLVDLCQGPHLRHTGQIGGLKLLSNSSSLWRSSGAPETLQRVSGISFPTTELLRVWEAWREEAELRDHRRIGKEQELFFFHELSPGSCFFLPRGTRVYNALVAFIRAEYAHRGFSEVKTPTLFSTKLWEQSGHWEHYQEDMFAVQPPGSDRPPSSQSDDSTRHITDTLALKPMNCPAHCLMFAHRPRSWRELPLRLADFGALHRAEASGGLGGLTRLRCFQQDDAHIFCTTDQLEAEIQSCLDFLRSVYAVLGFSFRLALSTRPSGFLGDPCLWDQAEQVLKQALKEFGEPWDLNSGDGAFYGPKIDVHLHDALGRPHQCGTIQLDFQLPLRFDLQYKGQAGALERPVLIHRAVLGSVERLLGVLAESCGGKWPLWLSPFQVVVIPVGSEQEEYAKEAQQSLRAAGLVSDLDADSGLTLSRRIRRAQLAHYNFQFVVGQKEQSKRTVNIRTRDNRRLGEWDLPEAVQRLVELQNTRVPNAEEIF
Chain of UniProt O94901 (O94901 whole entry, looked up): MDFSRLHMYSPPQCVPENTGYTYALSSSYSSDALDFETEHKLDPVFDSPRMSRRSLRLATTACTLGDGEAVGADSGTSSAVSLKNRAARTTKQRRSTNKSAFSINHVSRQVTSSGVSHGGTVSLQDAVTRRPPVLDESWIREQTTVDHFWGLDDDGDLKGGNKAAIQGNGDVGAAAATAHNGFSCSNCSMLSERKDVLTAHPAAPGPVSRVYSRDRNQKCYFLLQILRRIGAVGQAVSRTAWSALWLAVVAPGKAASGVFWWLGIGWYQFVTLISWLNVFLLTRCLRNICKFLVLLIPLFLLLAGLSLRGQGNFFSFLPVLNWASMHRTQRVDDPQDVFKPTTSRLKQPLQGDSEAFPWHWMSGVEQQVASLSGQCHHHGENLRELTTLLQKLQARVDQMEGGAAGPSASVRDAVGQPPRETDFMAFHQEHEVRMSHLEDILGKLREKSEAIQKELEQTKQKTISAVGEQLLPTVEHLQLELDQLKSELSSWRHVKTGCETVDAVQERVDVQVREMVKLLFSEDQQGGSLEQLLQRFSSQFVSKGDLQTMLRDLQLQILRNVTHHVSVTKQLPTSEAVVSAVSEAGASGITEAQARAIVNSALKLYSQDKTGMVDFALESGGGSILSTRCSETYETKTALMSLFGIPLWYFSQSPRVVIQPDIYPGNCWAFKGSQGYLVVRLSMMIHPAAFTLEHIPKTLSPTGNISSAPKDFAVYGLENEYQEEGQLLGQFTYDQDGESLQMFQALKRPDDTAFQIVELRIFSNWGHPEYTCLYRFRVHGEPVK
Chain of UniProt Q9UL54 (Q9UL54 whole entry, looked up): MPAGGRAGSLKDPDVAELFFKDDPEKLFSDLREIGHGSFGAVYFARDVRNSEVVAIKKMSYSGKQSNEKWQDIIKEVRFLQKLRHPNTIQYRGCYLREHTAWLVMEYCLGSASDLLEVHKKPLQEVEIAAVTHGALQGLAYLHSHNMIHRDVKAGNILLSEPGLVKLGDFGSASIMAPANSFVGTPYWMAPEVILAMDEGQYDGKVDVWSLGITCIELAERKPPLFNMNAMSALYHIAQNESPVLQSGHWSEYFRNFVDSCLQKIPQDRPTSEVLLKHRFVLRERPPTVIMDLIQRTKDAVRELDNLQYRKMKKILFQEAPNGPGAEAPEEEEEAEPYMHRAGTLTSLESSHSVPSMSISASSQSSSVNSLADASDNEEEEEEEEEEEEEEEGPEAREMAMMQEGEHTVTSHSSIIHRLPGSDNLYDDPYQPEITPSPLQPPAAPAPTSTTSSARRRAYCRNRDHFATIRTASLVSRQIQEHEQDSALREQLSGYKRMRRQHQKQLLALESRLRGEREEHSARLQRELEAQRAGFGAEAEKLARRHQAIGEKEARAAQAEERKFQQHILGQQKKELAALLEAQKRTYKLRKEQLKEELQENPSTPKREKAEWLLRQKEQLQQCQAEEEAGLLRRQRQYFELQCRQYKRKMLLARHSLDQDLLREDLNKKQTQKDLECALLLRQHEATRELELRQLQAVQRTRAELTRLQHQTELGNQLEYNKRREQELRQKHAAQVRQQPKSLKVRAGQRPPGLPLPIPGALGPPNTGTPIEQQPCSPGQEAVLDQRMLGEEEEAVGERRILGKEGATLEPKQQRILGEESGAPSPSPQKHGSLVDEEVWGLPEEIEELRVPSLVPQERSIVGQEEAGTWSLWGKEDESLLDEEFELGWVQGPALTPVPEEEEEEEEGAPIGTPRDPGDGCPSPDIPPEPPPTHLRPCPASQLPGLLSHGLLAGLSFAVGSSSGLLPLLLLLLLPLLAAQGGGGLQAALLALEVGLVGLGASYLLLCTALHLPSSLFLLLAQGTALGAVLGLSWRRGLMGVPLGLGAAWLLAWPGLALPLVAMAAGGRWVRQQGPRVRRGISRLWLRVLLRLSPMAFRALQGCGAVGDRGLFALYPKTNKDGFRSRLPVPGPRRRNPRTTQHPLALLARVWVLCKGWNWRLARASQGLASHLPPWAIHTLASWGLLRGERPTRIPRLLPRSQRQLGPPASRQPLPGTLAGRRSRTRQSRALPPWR
Chain of UniProt P12931 (P12931 whole entry, looked up): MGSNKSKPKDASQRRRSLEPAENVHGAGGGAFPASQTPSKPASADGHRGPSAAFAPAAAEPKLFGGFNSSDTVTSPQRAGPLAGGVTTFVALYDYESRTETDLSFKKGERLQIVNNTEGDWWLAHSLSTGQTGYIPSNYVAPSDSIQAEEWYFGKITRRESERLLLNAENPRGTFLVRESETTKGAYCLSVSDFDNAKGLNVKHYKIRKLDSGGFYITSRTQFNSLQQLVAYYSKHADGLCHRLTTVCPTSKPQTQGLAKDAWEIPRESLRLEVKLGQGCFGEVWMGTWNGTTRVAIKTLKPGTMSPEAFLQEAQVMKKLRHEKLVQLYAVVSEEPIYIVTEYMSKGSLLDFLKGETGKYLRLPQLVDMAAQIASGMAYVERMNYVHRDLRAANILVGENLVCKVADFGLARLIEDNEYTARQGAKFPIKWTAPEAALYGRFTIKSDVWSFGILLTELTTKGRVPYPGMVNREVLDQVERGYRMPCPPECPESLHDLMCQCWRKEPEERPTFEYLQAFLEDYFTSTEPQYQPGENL

log2 fold change, inactive:
SYNE2 isoform 2 (UniProt Q8WXH0) -0.145
TBK1 (UniProt Q9UHD2) 0.055
TANGO6 (UniProt Q9C0B7) 0.052
SLC38A7 (UniProt Q9NVC3) -0.023
TENT5C (UniProt Q5VWP2) 0.005
SRXN1 (UniProt Q9BYN0) 0.027
SLC29A3 (UniProt Q9BZD2) 0.05
SMARCE1 (UniProt Q969G3) 0.087
SRC isoform 2 (UniProt P12931) 0.108
SRFBP1 (UniProt Q8NEF9) -0.094
SLC39A11 (UniProt Q8N1S5) 0.007
TBC1D15 isoform 3 (UniProt Q8TC07) 0.04
TM7SF3 (UniProt Q9NS93) -0.074
SNX15 (UniProt Q9NRS6) -0.023
SPPL2B (UniProt Q8TCT7) -0.003
SMIM20 isoform 2 (UniProt Q8N5G0) -0.033
SRSF9 (UniProt Q13242) -0.004
SLC35F6 (UniProt Q8N357) 0.087
TBC1D20 isoform 3 (UniProt Q96BZ9) 0.07
TEX264 (UniProt Q9Y6I9) -0.073
SPCS2 (UniProt Q15005) 0.02
TJP1 (UniProt Q07157) 0.022
TACC2 (UniProt O95359) 0.014
SSBP4 (UniProt Q9BWG4) -0.036
SNRPB2 (UniProt P08579) -0.069
STK26 (UniProt Q9P289) 0.018
SP100 isoform 4 (UniProt P23497) 0.012
STARD3NL (UniProt O95772) -0.036
SNX5 (UniProt Q9Y5X3) 0.076
TMBIM6 isoform 2 (UniProt P55061) -0.041
TARS2 (UniProt Q9BW92) 0.012
SPTBN1 (UniProt Q01082) 0.079
SLC35A1 (UniProt P78382) -0.034
SLC38A2 (UniProt Q96QD8) -0.091
TAOK2 (UniProt Q9UL54) -0.006
SUN1 isoform 9 (UniProt O94901) -0.065
SRCAP (UniProt Q6ZRS2) -0.059
TBP (UniProt P20226) 0.095
